Measured values reported in PubChem BioAssay AID1159580 (chemical genetic matrix, 2015).
Out of some 5,500 compounds screened, about 2,000 (36%) were called active. Another 18% or so got no clear call; they are omitted. No stated cut-off is given here; in the data, active means normalized growth mostly below about 0.91 (no sharp cut-off); inconclusive means no clear call, values can overlap the other calls; inactive means mostly above about 0.92. This is one part of the list.

Experiment: chemical genetic growth profiling, strain panel (AID 1159580);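 further: tested at 20 µM; growth read once vehicle control cultures reached saturation at 30 °C; 1 = growth at the plate median or of vehicle wells; lower values mean less growth of the strain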
Conditions: growth OD

Measured: normalized growth

CCCCC(=O)O[C@]1(C(=O)CO)[C@@H](C)CC2C3CCC4=CC(=O)C=C[C@]4(C)[C@@]3(F)C(O)C[C@@]21C (some centres undefined)
inactive: S. cerevisiae deletion strains, locus YKL009W, strain mrt4, hits give low values 0.969 | S. cerevisiae deletion strains, locus YKL068W, hits give low values 0.991 | S. cerevisiae deletion strains, locus YKL085W, strain MDH1 (second series), hits give low values 0.987 | S. cerevisiae deletion strains, locus YKL085W, strain MDH1, hits give low values 0.987 | S. cerevisiae deletion strains, locus YKL160W, strain elf1, hits give low values 0.958 | S. cerevisiae deletion strains, locus YKL190W, strain CNB1, hits give low values 0.999 | S. cerevisiae deletion strains, locus YKR001C, strain vps1, hits give low values 0.972 | S. cerevisiae deletion strains, locus YKR026C, strain gcn3, hits give low values 0.97 | S. cerevisiae deletion strains, locus YKR091W, strain srl3, hits give low values 0.986 | S. cerevisiae deletion strains, locus YLL001W, strain dnm1, hits give low values 0.919 | S. cerevisiae deletion strains, locus YLL026W, hits give low values 0.964 | S. cerevisiae deletion strains, locus YLL041C, strain sdh2, hits give low values 0.991 | S. cerevisiae deletion strains, locus YLR027C, strain aat2, hits give low values 0.977 | S. cerevisiae deletion strains, locus YLR039C, strain RIC1, hits give low values 1.07 | S. cerevisiae deletion strains, locus YLR058C, strain SHM2, hits give low values 0.95 | S. cerevisiae deletion strains, locus YLR102C, strain apc9, hits give low values 1 | S. cerevisiae deletion strains, locus YLR113W, strain HOG1, hits give low values 0.956 | S. cerevisiae deletion strains, locus YLR221C, strain rsa3, hits give low values 0.993 | S. cerevisiae deletion strains, locus YLR258W, strain gsy2, hits give low values 0.99 | S. cerevisiae deletion strains, locus YLR262C, strain YPT6 (second series), hits give low values 0.948 | S. cerevisiae deletion strains, locus YLR262C, strain YPT6, hits give low values 1.01 | S. cerevisiae deletion strains, locus YLR268W, strain sec22, hits give low values 0.96 | S. cerevisiae deletion strains, locus YLR320W, strain mms22, hits give low values 0.996 | S. cerevisiae deletion strains, locus YLR330W, strain CHS5, hits give low values 0.99 | S. cerevisiae deletion strains, locus YLR342W, strain FKS1 (second series), hits give low values 1 | S. cerevisiae deletion strains, locus YLR342W, strain FKS1, hits give low values 0.973 | S. cerevisiae deletion strains, locus YLR357W, strain rsc2, hits give low values 1 | S. cerevisiae deletion strains, locus YLR370C, strain arc18, hits give low values 0.977 | S. cerevisiae deletion strains, locus YLR371W, strain rom2, hits give low values 0.984 | S. cerevisiae deletion strains, locus YLR384C, strain iki3, hits give low values 0.963 | S. cerevisiae deletion strains, locus YLR418C, strain cdc73, hits give low values 0.973 | S. cerevisiae deletion strains, locus YML016C, strain PPZ1, hits give low values 0.987 | S. cerevisiae deletion strains, locus YML032C, strain rad52, hits give low values 1 | S. cerevisiae deletion strains, locus YML120C, strain ndi1, hits give low values 0.998 | S. cerevisiae deletion strains, locus YML124C, strain tub3, hits give low values 1.01 | S. cerevisiae deletion strains, locus YMR058W, strain fet3, hits give low values 0.981 | S. cerevisiae deletion strains, locus YMR078C, strain ctf18, hits give low values 0.98 | S. cerevisiae deletion strains, locus YMR125W, strain sto1, hits give low values 0.99 | S. cerevisiae deletion strains, locus YMR129W, hits give low values 0.988 | S. cerevisiae deletion strains, locus YMR205C, strain PFK2, hits give low values 0.984 | S. cerevisiae deletion strains, locus YMR223W, strain ubp8, hits give low values 0.974 | S. cerevisiae deletion strains, locus YMR231W, strain pep5, hits give low values 0.979 | S. cerevisiae deletion strains, locus YMR307W, strain GAS1, hits give low values 0.968 | S. cerevisiae deletion strains, locus YNL067W, strain RPL9B, hits give low values 0.964 | S. cerevisiae deletion strains, locus YNL071W, strain lat1, hits give low values 0.918 | S. cerevisiae deletion strains, locus YNL128W, strain TEP1, hits give low values 0.968 | S. cerevisiae deletion strains, locus YNL153C, strain GIM3, hits give low values 0.923 | S. cerevisiae deletion strains, locus YNL183C, strain NPR1, hits give low values 0.933 | S. cerevisiae deletion strains, locus YNL209W, strain ssb2, hits give low values 0.975 | S. cerevisiae deletion strains, locus YNL233W, strain BNI4, hits give low values 0.963 | S. cerevisiae deletion strains, locus YNL248C, strain rpa49, hits give low values 0.967 | S. cerevisiae deletion strains, locus YNL250W, strain rad50, hits give low values 0.978 | S. cerevisiae deletion strains, locus YNL271C, strain bni1, hits give low values 0.971 | S. cerevisiae deletion strains, locus YNL298W, strain CLA4, hits give low values 0.977 | S. cerevisiae deletion strains, locus YNL307C, strain MCK1, hits give low values 0.979 | S. cerevisiae deletion strains, locus YNL322C, strain KRE1 (second series), hits give low values 0.954 | S. cerevisiae deletion strains, locus YNR049C, strain mso1, hits give low values 0.983 | S. cerevisiae deletion strains, locus YNR052C, strain pop2, hits give low values 0.979 | S. cerevisiae deletion strains, locus YOL006C, strain TOP1, hits give low values 0.98 | S. cerevisiae deletion strains, locus YOL012C, strain htz1 1.06 | S. cerevisiae deletion strains, locus YOL147C, strain pex11, hits give low values 0.989 | S. cerevisiae deletion strains, locus YOR001W, strain rrp6, hits give low values 0.938 | S. cerevisiae deletion strains, locus YOR061W, strain CKA2, hits give low values 0.987 | S. cerevisiae deletion strains, locus YOR069W, strain VPS5, hits give low values 0.989 | S. cerevisiae deletion strains, locus YOR070C, strain gyp1, hits give low values 0.986 | S. cerevisiae deletion strains, locus YOR080W, strain dia2, hits give low values 0.965 | S. cerevisiae deletion strains, locus YOR083W, strain WHI5, hits give low values 0.956 | S. cerevisiae deletion strains, locus YOR106W, strain vam3, hits give low values 0.929 | S. cerevisiae deletion strains, locus YOR136W, strain idh2, hits give low values 0.979 | S. cerevisiae deletion strains, locus YOR144C, strain elg1, hits give low values 0.994 | S. cerevisiae deletion strains, locus YOR184W, strain ser1, hits give low values 0.984 | S. cerevisiae deletion strains, locus YOR231W, strain MKK1, hits give low values 0.976 | S. cerevisiae deletion strains, locus YOR265W, strain rbl2, hits give low values 0.981 | S. cerevisiae deletion strains, locus YOR270C, strain vph1, hits give low values 0.88 | S. cerevisiae deletion strains, locus YOR290C, strain snf2, hits give low values 1.01 | S. cerevisiae deletion strains, locus YOR316C, strain cot1, hits give low values 0.988 | S. cerevisiae deletion strains, locus YPL051W, strain arl3, hits give low values 0.993 | S. cerevisiae deletion strains, locus YPL055C, strain LGE1, hits give low values 0.975 | S. cerevisiae deletion strains, locus YPL078C, strain atp4, hits give low values 0.927 | S. cerevisiae deletion strains, locus YPL106C, strain sse1, hits give low values 1.01 | S. cerevisiae deletion strains, locus YPL240C, strain hsp82, hits give low values 0.967 | S. cerevisiae deletion strains, locus YPL241C, strain CIN2, hits give low values 1 | S. cerevisiae deletion strains, locus YPL256C, strain CLN2, hits give low values 0.973 | S. cerevisiae deletion strains, locus YPR119W, strain clb2, hits give low values 0.993 | S. cerevisiae deletion strains, locus YPR141C, strain kar3, hits give low values 0.968 | S. cerevisiae deletion strains, locus YPR163C, strain tif3, hits give low values 0.985 | S. cerevisiae deletion strains, locus YPR167C, strain met16, hits give low values 0.984 | S. cerevisiae deletion strains, strain wtn01, hits give low values 0.992 | S. cerevisiae strains, strain wild type, hits give low values 0.985
